# Measured values published in PubChem BioAssay AID651558 (National Center for Advancing Translational Sciences (NCATS), 2012).
# Screen size: about 1,200 compounds; about 480 (40%) were called active. About 29% were inconclusive and are not listed. Calls come from the whole dose curve; as a rule, active = well fitted inhibition curve with a large enough effect; inconclusive = small, poorly fitted or top-dose-only effect; inactive = no such curve, though single readings can be large or run the other way. The list shows a part of the results.
# Experiment: qHTS Assay to Find Inhibitors of Chronic Active B-Cell Receptor Signaling: Hit Validation in Primary Screen; note: nearly all actives have a fitted effect of over 75% in size
# Details: ABC-DLBCL IkB-luc/CBR ratio luminescence, 4 h; series mostly up to 46.1 µM; activity change, negative = inhibition: at the top concentration
# Procedure, shortened: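 TMD8 ABC-DLBCL cells carrying doxycycline-inducible IkBa-green luciferase fusion and free red luciferase, 0.5% FBS, dosed 46 uM–3 nM with doxycycline for 4 h at 37C. Green/red luminescence ratio normalized to basal and 10 uM MG-132.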
# % is set by controls: 0 for no effect and ±100 for the full control effect; potency is the fitted concentration of half-maximal effect.
SMILES,Potency,"activity change, negative = inhibition"
Cc1ccsc1/C=C/C1=NCCCN1C,,-7.76% (inactive)
COc1ccc(-c2cccc(-c3cc(=O)oc4cc(OC)cc(OC)c34)c2)cc1,1160 nM (active),
Cc1nn(-c2ccccc2)c(C)c1/C=N/NC(=O)c1cc(-c2ccccc2)n[nH]1,2310 nM (active),
Cc1cccc(NC(=O)c2ccc(C(=O)Nc3cccc(C)c3)nc2)c1,10300 nM (active),
CN(C)NC(=S)NC(=O)C12CC3CC(CC(C3)C1)C2,,-2.28% (inactive)
COc1ccccc1C1=NOC(COc2ccc3c(C)cc(=O)oc3c2)C1 (configuration not stated),8200 nM (active),
Cn1cccc1/C=C1\SC(=Nc2ccc(O)cc2)NC1=O,1030 nM (active),
Cc1cc(Cl)n2c(nc3ccccc32)c1C#N,1840 nM (active),
COc1cc2nc(=S)n3[nH]c(CCn4nc(C)cc4C)nc3c2cc1OC,,34.6% (inactive)
CCOc1cc(NC(=O)CCl)c(OCC)cc1NC(=O)CCl,5800 nM (active),
Cc1ccc2[nH]c(C(=O)NN=C3CCCCC3)c(-c3ccccc3)c2c1,,-0.622% (inactive)
Cc1ccc(-c2cc(C(=O)N/N=C/c3c(C)nn(-c4ccccc4)c3C)[nH]n2)cc1,2310 nM (active),
COc1ccc(/C=N/NC(=O)c2[nH]c3ccc(Br)cc3c2-c2ccccc2)c(C(=O)O)c1OC,,11.4% (inactive)
O=C(N/N=C/c1ccc(Cl)cc1)c1n[nH]c2c1CCCC2,2060 nM (active),
O=C(CSc1cccc[n+]1[O-])c1ccc(Cl)cc1,,-3.23% (inactive)
O=C(/C=C\c1ccccc1)Oc1cccc2cccnc12,,71.2% (inactive)
O=[N+]([O-])c1cc(Cl)c2cccnc2c1O,,-5.39% (inactive)
O=c1cc(-c2ccc(F)cc2)[nH][nH]1,,4.42% (inactive)
Cc1nn(-c2ccccc2)c(C)c1/C=N/NC(=O)c1cc(-c2cccs2)[nH]n1,3260 nM (active),
O=C1NC(=Nc2ccc(O)cc2)S/C1=C\C=C\c1ccco1,2910 nM (active),
Cc1ccc(/C=N/NC(=O)c2n[nH]c3c2CCCC3)cc1,206 nM (active),
COc1ccc(N2CC(C(=O)N3CCC(c4nc5ccccc5[nH]4)CC3)CC2=O)cc1 (configuration not stated),,-2.79% (inactive)
CCCNc1ccc(C(=O)OCC)cc1[N+](=O)[O-],,64.1% (inactive)

SMILES,Potency,"activity change, negative = inhibition"
CCCC1=Nc2cc(C(=O)NCCCOC(C)C)ccc2Sc2ccccc21,20600 nM (active),
Cc1ccc(NC(=S)NNC(=S)Nc2ccc(C)cc2C)cc1,1840 nM (active),
CCCC1=Nc2cc(C(=O)NCCCOCC)ccc2Sc2ccccc21,1030 nM (active),
Fc1ccc(NC(=S)N/N=C/c2ccc(F)c(F)c2)cc1,,32.7% (inactive)
CCCc1nnc(NC(=S)Nc2ccccc2)s1,164 nM (active),
CCOc1c(Br)cc(CNc2ccc3c(c2)OCCO3)cc1OC,10300 nM (active),
Cc1cccc(C(=O)N[C@H](C(=O)Nc2nc3ccccc3[nH]2)C(C)C)c1,3260 nM (active),
COc1cc(OC)c2c(-c3cccc(-c4ccc(O)cc4)c3)cc(=O)oc2c1,2590 nM (active),
COc1cc(OC)cc(C(=O)N[C@H](C(=O)Nc2nc3ccccc3[nH]2)C(C)C)c1,1840 nM (active),
Cc1nn(C)cc1CNC(=O)COc1ccc(Cl)cc1Cl,,-20.7% (inactive)
CCOC(=O)C1=C(C)c2ccccc2N(C(=O)OC)C1(C)C(=O)OCC (configuration not stated),,0.93% (inactive)
Fc1ccc(/C=N/NC(=S)Nc2cccnc2)cc1,,-9.27% (inactive)
COc1cc(OC)c2c(-c3cccc(-c4cccc(N)c4)c3)cc(=O)oc2c1,6510 nM (active),
CCOC(=O)c1c(C)c(C(=O)OCC)n(C)c1C,6510 nM (active),
CCC1=Nc2cc(C(=O)NCCCOC)ccc2Sc2ccccc21,2060 nM (active),
CCOCCCNC(=O)c1ccc2c(c1)N=C(CC)c1cc(Br)ccc1S2,259 nM (active),
O=[N+]([O-])c1cc(F)c2cccnc2c1O,,-3.02% (inactive)
CCOc1ccc2nc(NS(=O)(=O)Cc3ccccc3)sc2c1,,59.6% (inactive)
N#CC(C#N)=C(N)CSc1cccc[n+]1[O-],,-7.23% (inactive)
COc1cc(OC)c2c(-c3cccc(-c4sccc4C(C)=O)c3)cc(=O)oc2c1,5170 nM (active),
Cc1[nH][nH]c(=O)c1C(c1c(C)[nH][nH]c1=O)c1cn(Cc2ccc(F)cc2)c2ccccc12,14600 nM (active),
CCN(CC)S(=O)(=O)c1ccc(C(=O)NCCSc2c[nH]c3ccccc23)cc1,,-21.6% (inactive)
CC1(CCc2ccc(O)cc2)NC(=O)NC1=O (configuration not stated),,-10.3% (inactive)

SMILES,Potency,"activity change, negative = inhibition"
Cc1cc(C)cc(N2CC(O)=C(c3nc4ccccc4c(=O)[nH]3)C2=N)c1,,-26% (inactive)
COc1cc(OC)c2c(-c3cccc(-c4ccc(OC)c(F)c4)c3)cc(=O)oc2c1,1160 nM (active),
CCN(CC)c1ccc(Nc2cc3n(c(=O)n2)CCc2cc(OC)c(OC)cc2-3)cc1,,-4.57% (inactive)
Cc1cc(=O)[nH]c2ccc(S(=O)(=O)Nc3ccc(O)cc3)cc12,,-19.3% (inactive)
Cc1ccc(C(=O)O)cc1NC(=S)NC(=O)C(c1ccccc1)c1ccccc1,,-10.3% (inactive)
Cc1cc(C)c2nc3sc(C(=O)N4CCOCC4)c(N)c3cc2c1,1460 nM (active),
O=C(N/N=C/c1ccc(Cl)cc1)c1sccc1OCc1ccc(F)cc1,5170 nM (active),
Cc1ccccc1-c1nc2c3ccccc3nc(=S)n2[nH]1,,-3.4% (inactive)
CC(=O)c1ccsc1-c1c(C)cc2oc(=O)cc(-c3ccccc3)c2c1C,,-17.2% (inactive)
CSc1nc(SCC(=O)NCc2ccco2)c2c3c(sc2n1)COC(C)(C)C3,20600 nM (active),
CC(=O)[C@H]1CC[C@H]2[C@@H]3CCC4=CC(=O)CC[C@]4(C)[C@H]3CC[C@]12C,,-19.6% (inactive)
CCOc1cc(CNc2ccc3c(c2)OCCO3)cc(Br)c1OCC,5170 nM (active),
O=C(COc1ccc(Oc2ccccc2)cc1)NCc1cn2ccccc2n1,11600 nM (active),
COc1ccc(/C(C)=N/Nc2ccc(C(=O)O)cc2)cc1OC,23.1 nM (active),
COc1ccc(C(=O)N[C@H](C(=O)Nc2nc3ccccc3[nH]2)C(C)C)cc1,5800 nM (active),
Cc1cc(=O)oc2cc(OCC3CC(c4ccccc4Cl)=NO3)ccc12 (configuration not stated),2590 nM (active),
CCc1nnc(NC(=S)Nc2ccccc2)s1,651 nM (active),
Cc1ccc(NC(=O)/C=C/c2ccco2)nc1,1160 nM (active),
COc1cc(OC)c2c(-c3cccc(-c4ccc(N(C)C)cc4)c3)cc(=O)oc2c1,2060 nM (active),
COc1cc(OC)c2c(-c3cccc(-c4ccc(NC(C)=O)cc4)c3)cc(=O)oc2c1,2590 nM (active),
O=C(CSc1nnnn1-c1ccccc1)Nc1nsc(-c2ccc(Cl)cc2)n1,,93.8% (inactive)
